Screens from PubChem.
CapD inh – CapD enzyme inhibition | purified CapD enzyme, fluorescence intensity read-out; stronger effect = lower value | z-score (test concentration not listed) | actives 0.23% (n = 140,000); in the data active = z-score mostly below about -2.9, no sharp cut-off; inactive = mostly above about -1.9
* hit, by the source's call. Many of the other results were omitted from the sample, so hits are more common in it than they were.

SMILES	CapD inh
CCOC(=O)c1c(NC(C)=O)nc(SC)n1Cc1ccco1	-11*
CC(=O)/C(=C\Nc1cc(C(F)(F)F)cc(C(F)(F)F)c1)c1ccccc1	-0.595
N=C1S/C(=C/c2ccco2)C(=O)N1c1nccs1	-4.33*
O=C1S/C(=C/c2ccccc2Cl)C(=O)N1c1ccccc1	-0.54
COc1ccccc1NC(=O)/C=C/c1ccccc1	-0.55
O=C(CSc1nnc(Cc2cc(=O)[nH]c(=O)[nH]2)n1-c1ccccc1)N1CCCC1	-0.125
Cc1cc(/C=C2\C(=O)NC(=S)N(c3ccc(F)cc3)C2=O)c(C)n1-c1ccccc1	-0.455
O=C(c1cc2cc3ccccc3nc2s1)c1ccc(Cl)cc1Cl	-0.125
CN(C)/C=C/C(=O)c1ccsc1	-6.34*
O=C(c1ccccc1)c1cc2ccc(O)cc2oc1=O	-6.29*
c1ccc(-c2noc(N3CCCC3)n2)cc1	0.465
Cc1ccc(OCC(=O)O)c(C)c1	-0.085
COC(=O)c1ccc2[nH]c3c(c2c1)CCCC3	3.31
O=C(CSc1nc2ccccc2c(=O)n1CCCC(=O)N1CCN(c2ccccc2)CC1)NCc1ccccc1	-0.765
CC1CCN(c2cc(N(C)CCO)c([N+](=O)[O-])c3nonc23)CC1	-2.94
CS(=O)(=O)c1ccc(CN(Cc2ccccn2)C(=O)c2cc(Cl)nc(Cl)c2)cc1	0.52
O=C(O)CSc1ncccc1[N+](=O)[O-]	-0.92
Fc1ccc(Nc2nc3nonc3nc2Nc2ccc(F)cc2F)c(F)c1	-1.23
CCc1ccc(C(=O)c2cc3ccc(O)cc3oc2=O)cc1	-3.64
N#Cc1ccc(Oc2ccc(N3C(=O)CCC3=O)cc2)cc1	-0.055
COc1ccc(N(C(C)=O)S(=O)(=O)c2ccc(F)cc2)cc1	-7.35*
CN(C)c1nc2nonc2nc1Nc1ccc(F)cc1	-5.19*
O=C1CCCc2nc(N3CCCCC3)sc21	-4.3*
CC(=O)Nc1ccc(S(=O)(=O)Oc2ccc(-c3ccccc3)c(F)c2)cc1	-0.25
N=C1S/C(=C/c2ccc(-c3ccccc3C(=O)O)o2)C(=O)N1c1nccs1	-2.13
SMILES	CapD inh
N#Cc1c(N)nc2c3c1NC(O)(c1ccccc1)C(C#N)C3c1cc(Br)ccc1O2 (stereo unspecified)	0.65
O=C1COc2ccccc2N1C(=O)c1ccc(Cl)cc1	-4.1*
CC1(C)CC(=O)C(C(=S)Nc2ccccc2)C(=O)C1	-0.09
CC(C)NC(=O)c1ccc(CN(Cc2ccccc2)C(=O)Nc2ccc(F)cc2)o1	0.42
CC(=O)Nc1ccc(S(=O)(=O)N2CCCOC2)cc1	0.13
CC(C)(C)c1cc(OC(=O)c2ccc(Cl)cc2Cl)c(C(C)(C)C)cc1OC(=O)c1ccc(Cl)cc1Cl	0.215
O=C(O)c1cc2cccc([N+](=O)[O-])c2[nH]1	-4.63*
CCCCc1c(C)nc(N)[nH]c1=O	0.435
Cn1cccc1/C=N/n1cnnc1	-5.53*
CN1/C(=C/C=N/O)C(C)(C)c2ccccc21	-1.1
N=C1S/C(=C\c2ccc(-c3ccccc3F)o2)C(=O)N1c1nccs1	-1.15
Cc1ccc(-c2nc3ccccc3c(=O)o2)cc1	0.445
S=C(NCCc1ccncc1)Nc1cc(Cl)ccc1Cl	0.395
c1cnc(N2CCC(c3c[nH]c4ccccc34)CC2)nc1	0.015
CCc1c(C)nc(N)nc1N1NC1=S	-1.04
CCN(CCCNc1nnc2c3ccccc3n(C)c2n1)c1cccc(C)c1	0.03
COC(=O)CCN1C(=O)/C(=C\c2ccc(O)c(OC)c2)SC1=S	-0.13
Cc1cc(C)nc(Sc2cccc(NC(=O)C(C)(C)C)c2)n1	-0.365
Cc1nn(CC(=O)NCc2ccc3c(c2)OCO3)c(=O)c2c1sc1ccccc12	0.405
COc1cc(/C=C2\C(=O)NC(=S)N(c3ccccc3C)C2=O)cc([N+](=O)[O-])c1O	-5.96*
COC(=O)c1cc2cccc3c2n(c1=O)CCC3	2.75
NC(=O)CSc1nnc(Cc2cc(=O)[nH]c(=O)[nH]2)n1-c1ccccc1	-5.03*
CCOC(=O)c1[nH]c(C)cc1C	-0.645
N=C1S/C(=C/c2ccc(-c3ccccc3[N+](=O)[O-])o2)C(=O)N1c1nonc1N	-1.46
COc1ccc(N(C(C)=O)S(=O)(=O)c2ccc(C)cc2)cc1	-3.44
SMILES	CapD inh
CC(=O)Nc1ccc(NC(=O)c2ccco2)cc1	0.425
N#CC(C(=O)c1ccco1)=C1SCCCS1	-1.98
Cc1cccc(C)c1NC(=O)O/N=C(/COc1ccccc1[N+](=O)[O-])C(C)(C)C	-0.475
Cc1ccc(Cl)cc1-n1c(=O)cc(N2CC(C)OC(C)C2)[nH]c1=O (stereo unspecified)	-0.78
CCN1C(=O)/C(=C\c2ccco2)C(C(=O)OC)=C1C	-0.87
COc1ccc(/C=C2/CC(C(C)(C)C)C/C(=C\c3ccc(OC)cc3OC)C2=O)c(OC)c1 (stereo unspecified)	0.63
N#CCCN(C(=O)Cn1c(Cc2ccccc2)nc2ccccc21)c1ccccc1	0.54
O=C1c2cccnc2C(=O)N1Cc1ccc(S(=O)(=O)NC2CCCCC2)cc1	0.425
CCN(CC)C(=O)c1cc(Cl)c(=O)n(Cc2c(Cl)cccc2Cl)c1	0.895
CC(C)SC1=NSC2=NC(=O)/C(=C\c3ccc(-c4cccc(C(=O)O)c4)o3)C(=N)N21	-13.2*
COc1ccc2nc(N3CCCC3)sc2c1	-0.295
COc1ccc(N2CCN(c3nc(C)nc4sc5c(c34)CCCC5)CC2)cc1	0.31
O=C(c1ccc(Cn2c(=S)[nH]c3ccc(Br)cc3c2=O)cc1)N1CCN(c2ccccn2)CC1	-0.85
CN(C)CCOC(=O)c1ccc2[nH]c3c(c2c1)CSCC3	39.4
Cc1cccc(N2CCN(C(=O)c3ccc4c(=O)[nH]c5c(C(=O)NC(C)C)sc(=S)n5c4c3)CC2)c1C	-3.87*
CCOC(=O)c1c(NC(C)=O)nc(SC)n1Cc1cccs1	-0.14
CSc1ccc(C=C(C#N)C#N)cc1	-0.665
CCCCC1(CC(=O)Nc2ccc(F)cc2)C(=O)N(c2ccccc2)N(c2ccccc2)C1=O	-0.28
N=C1S/C(=C\c2ccco2)C(=O)N1c1ccc(Oc2ccccc2)cc1	-0.19
CN(C)C(=O)C12CCC(C)(C(=O)O1)C2(C)C (stereo unspecified)	-0.115
N#CCN(CC#N)C(=O)c1ccccc1	0.135
Cc1[nH]nc2c1/C(=N\O)CC(c1ccccc1)C2 (stereo unspecified)	-0.43
CCOC(=O)c1c(C)cc(C)[nH]c1=O	16.5
COc1ccc(S(=O)(=O)N(C(C)=O)c2ccc3oc(=O)sc3c2)cc1	-3.3
CN(C)/C=C/C(=O)c1cc(-c2ccccc2)no1	-3.65
SMILES	CapD inh
CSC(=CC(=O)c1ccco1)SC	-2.17
CN1C(=O)/C(=C\c2ccccc2)Sc2ccc(C(=O)NCc3cccs3)cc21	-6.91*
COc1cc(OC)c(OC)cc1/C=C1/SC(=S)N(CC(=O)O)C1=O	-3.78*
CN1C(=O)/C(=C/c2cn(CC(=O)N3CCCC3)c3ccccc23)C(=O)NC1=S	-0.425
CN(C)C(=O)c1cccc2c1NC(c1ccc(Br)cc1)C1CC=CC21 (stereo unspecified)	-0.475
CN(Cc1ccccc1)S(=O)(=O)c1ccc2c(c1)oc(=O)n2C	-0.325
